From ChEMBL document CHEMBL1961873, “Compounds: GSK PKIS; Assays: Nanosyn kinase panel” (2012)
Where “and” joins values, the source holds several entries; their conditions need not be identical. Identical values can stand only once.

Tests used:
[1] = target: T1, 3-phosphoinositide-dependent protein kinase 1 (Homo sapiens) (UniProt O15530); details: at 0.1 µM;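 also: values are mean inhibition of PDK1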
T1 sequence (whole entry): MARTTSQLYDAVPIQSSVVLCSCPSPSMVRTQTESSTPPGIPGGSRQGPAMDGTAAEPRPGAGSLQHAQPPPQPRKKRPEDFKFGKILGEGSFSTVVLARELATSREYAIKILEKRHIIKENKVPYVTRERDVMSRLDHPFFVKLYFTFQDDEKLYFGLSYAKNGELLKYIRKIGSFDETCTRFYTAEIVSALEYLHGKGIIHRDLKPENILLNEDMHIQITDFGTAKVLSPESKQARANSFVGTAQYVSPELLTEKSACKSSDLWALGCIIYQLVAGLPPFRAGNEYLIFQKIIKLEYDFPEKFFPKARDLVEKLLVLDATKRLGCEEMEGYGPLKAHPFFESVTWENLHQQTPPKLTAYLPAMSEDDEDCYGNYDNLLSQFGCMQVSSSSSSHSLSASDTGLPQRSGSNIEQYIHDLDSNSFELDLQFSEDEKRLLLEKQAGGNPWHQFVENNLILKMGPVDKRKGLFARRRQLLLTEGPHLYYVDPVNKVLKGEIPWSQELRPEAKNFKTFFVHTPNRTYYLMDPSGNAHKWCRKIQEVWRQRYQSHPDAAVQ

[2] = target: cAMP-dependent protein kinase catalytic subunit alpha (Homo sapiens) (UniProt P17612); details: at 0.1 µM
[3] = target: cAMP-dependent protein kinase catalytic subunit alpha (Homo sapiens) (UniProt P17612); details: at 1 µM
[4] = target: Protein kinase C alpha type (Homo sapiens) (UniProt P17252); details: at 0.1 µM
[5] = target: Protein kinase C alpha type (Homo sapiens) (UniProt P17252); details: at 1 µM
[6] = target: Protein kinase C beta type (Homo sapiens) (UniProt P05771); details: at 0.1 µM
Chain of Protein kinase C beta type (Homo sapiens) (P05771 2-671 limits assumed): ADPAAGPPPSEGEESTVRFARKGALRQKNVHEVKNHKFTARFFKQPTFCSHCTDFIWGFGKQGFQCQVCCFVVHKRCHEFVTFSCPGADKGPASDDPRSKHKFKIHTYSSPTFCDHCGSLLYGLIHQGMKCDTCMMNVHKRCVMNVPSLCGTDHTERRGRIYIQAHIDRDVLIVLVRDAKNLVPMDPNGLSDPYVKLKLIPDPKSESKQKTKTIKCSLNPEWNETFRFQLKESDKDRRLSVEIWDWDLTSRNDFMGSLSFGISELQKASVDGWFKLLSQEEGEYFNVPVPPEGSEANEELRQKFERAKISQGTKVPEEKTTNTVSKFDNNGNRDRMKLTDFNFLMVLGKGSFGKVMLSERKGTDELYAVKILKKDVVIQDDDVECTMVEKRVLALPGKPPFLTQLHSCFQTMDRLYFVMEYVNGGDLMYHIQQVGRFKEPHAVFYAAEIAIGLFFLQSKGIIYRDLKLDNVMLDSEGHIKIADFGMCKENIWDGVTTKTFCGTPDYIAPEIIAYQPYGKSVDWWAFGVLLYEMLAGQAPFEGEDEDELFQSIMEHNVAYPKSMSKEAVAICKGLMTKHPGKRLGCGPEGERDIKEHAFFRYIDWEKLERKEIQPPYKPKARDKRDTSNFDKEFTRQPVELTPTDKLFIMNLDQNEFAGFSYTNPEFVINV

[7] = target: Protein kinase C beta type (Homo sapiens) (UniProt P05771); details: at 1 µM
[8] = target: Protein kinase C eta type (Homo sapiens) (UniProt P24723); details: at 0.1 µM
Chain of Protein kinase C eta type (Homo sapiens) (P24723 whole entry): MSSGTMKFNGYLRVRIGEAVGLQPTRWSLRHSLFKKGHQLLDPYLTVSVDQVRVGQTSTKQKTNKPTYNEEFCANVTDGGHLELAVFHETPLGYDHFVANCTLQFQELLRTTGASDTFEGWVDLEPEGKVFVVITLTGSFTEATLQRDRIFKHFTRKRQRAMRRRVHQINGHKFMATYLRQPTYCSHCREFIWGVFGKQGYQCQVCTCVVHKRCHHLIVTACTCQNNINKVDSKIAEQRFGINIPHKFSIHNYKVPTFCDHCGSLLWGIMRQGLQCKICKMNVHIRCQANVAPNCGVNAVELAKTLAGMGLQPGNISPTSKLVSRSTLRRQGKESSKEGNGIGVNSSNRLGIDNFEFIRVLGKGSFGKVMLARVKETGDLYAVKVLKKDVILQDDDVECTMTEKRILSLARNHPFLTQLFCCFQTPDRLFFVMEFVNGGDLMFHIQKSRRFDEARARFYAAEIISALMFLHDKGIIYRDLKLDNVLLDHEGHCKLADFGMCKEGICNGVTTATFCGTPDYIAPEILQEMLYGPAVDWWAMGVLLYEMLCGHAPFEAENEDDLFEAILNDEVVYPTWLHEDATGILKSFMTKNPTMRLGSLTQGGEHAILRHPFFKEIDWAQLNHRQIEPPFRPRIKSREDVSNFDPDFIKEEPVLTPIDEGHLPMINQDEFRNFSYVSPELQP

[9] = target: Protein kinase C eta type (Homo sapiens) (UniProt P24723); details: at 1 µM
[10] = target: Protein kinase C gamma type (Homo sapiens) (UniProt P05129); details: at 0.1 µM;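 also: values are mean percent inhibition of PKC gamma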

Structure (SMILES) | inhibition [1] | inhibition [2] | inhibition [3] | inhibition [4] | inhibition [5] | inhibition [6] | inhibition [7] | inhibition [8] | inhibition [9] | inhibition [10]
CS(=O)(=O)Nc1ccc(-c2ccc3c(NC(=O)C4CC4)n[nH]c3c2)cc1 | 2.46% | 1.42% | 1.85% | 1.17% | 1.78% | -0.7% | 0.21% | 4.05% | 1.11% | 2.49%
NC(=O)c1ccc2c(-c3ccnc(NCCCO)n3)c(-c3ccc(F)cc3)nn2c1 | 2.05% | 2.22% | 2.01% | 1.39% | 11% | 2.42% | 17.5% | 2.29% | 4.92% | 3.3%
COc1cc2c(cc1Nc1nc(Nc3cccc(F)c3C(N)=O)c3cc[nH]c3n1)N(C(=O)CN1CCN(C(C)C)CC1)CC2 | -0.05% | 3.63% | 2.83% | 3.39% | 1.01% | 0.6% | 3.47% | 0.59% | 1.37% | 1.36%
NS(=O)(=O)c1cccc(N/C=C2\C(=O)Nc3ccccc32)c1 | 4.6% | 2.79% | 1.62% | 0.98% | 2.84% | -0.22% | 2.02% | 1.78% | 3.72% | 0.43%
CNC(=O)c1cncc(/C=C/c2ccccc2C)c1 | 2.42% | 4.12% | 3.53% | 0.63% | 1.68% | 1.31% | 5.47% | 4.83% | 5.78% | -2.58%
Cc1ccc(-c2cc3c(NC(=O)C4CC4)ncnc3o2)cc1 | 1.92% | 1.76% | 1.5% | 0.9% | 0.92% | 2.14% | 2.41% | 2.1% | 1.62% | 2.91%
CS(=O)(=O)CCNCc1ccoc1-c1ccc2ncnc(Nc3ccc(OCc4ccccc4)cc3)c2c1 | 1.23% | 1.55% | 1.02% | -0.16% | 0.23% | -0.13% | -4.5% | 1.81% | -0.91% | 0.57%
NS(=O)(=O)c1ccc(N/N=C2\C(=O)Nc3cccc(CCc4ccncc4)c32)cc1 | 6.76% | 1.41% | 1.07% | 0.11% | 0.43% | -0.59% | -0.96% | -1.41% | 1.16% | -0.97%
COc1ccccc1-c1cc(/C=C2\C(=O)Nc3ncc(Br)cc32)cc(Br)c1O | 2.09% | 1.83% | 1.05% | 0.82% | 1.73% | -0.31% | 0.26% | 2.06% | 1.62% | -0.61%
COc1cc(N2CCN(C(C)C)CC2)ccc1Nc1nc(Nc2cccc(F)c2C(=O)O)c2cc[nH]c2n1 | 2.24% | 1.49% | 2.03% | 1.38% | 2.23% | -0.07% | 3.07% | 2.71% | 4.16% | 1.77%
COC(=O)Nc1nc2ccc(Oc3ccc(NC(=O)Nc4cc(C(F)(F)F)ccc4F)cc3)cc2s1 | 0.63% | 1.2% | 0.64% | -0.14% | 9.89% | 1.64% | 2.17% | 2.29% | 1.44% | -2.55%
CN1CCC(C(=O)Nc2n[nH]c3nc(-c4ccc(O)cc4)c(Br)cc23)CC1 | 0.58% and 1.23% | -1.53% and 1.47% | 1.39% and 2.8% | -2.91% and 0.74% | 7.49% and 11.2% | 2.04% and 0.96% | 13.9% and 10.2% | 3.63% and 1.62% | 8.67% and 3.54% | 4.29% and -2.24%
NS(=O)(=O)c1ccc(N/N=C2\C(=O)Nc3ccc(C(=O)NCc4ccncc4)cc32)cc1 | 10.9% | 5.56% | 8.91% | 0.49% | 2.27% | -0.39% | 5.08% | 6.25% | 4.31% | 1.42%
CNC(=O)c1sc(-n2cnc3cc(OC)c(OC)cc32)cc1OCc1ccccc1C(F)(F)F | 1.81% | 2.01% | 2.29% | 0.09% | 0.93% | 1.29% | -0.63% | 3.69% | 1.55% | 5.06%
c1ccc(-c2n[nH]cc2-c2ccnc(-c3ccc(OCCn4ccnc4)cc3)c2)nc1 | 0.22% | 0.39% | 4.32% | 0.35% | 0.47% | 0.31% | 0.68% | -2.29% | -0.53% | 0.17%
Cc1c2ccc(N(C)c3ccnc(Nc4cccc(S(N)(=O)=O)c4)n3)cc2nn1C | 1.36% | -2.27% | -0.54% | -2.47% | -0.96% | 0.1% | -0.52% | 4.05% | 1.15% | 1.65%
Cn1c(-c2nonc2N)nc2cnccc21 | 4.21% | 2.05% | 6.79% | 0.48% | 2.7% | 7.33% | 36.2% | 6.3% | 29.4% | 1.7%
COc1cc(Nc2ncc(-c3ccccc3)o2)cc(OC)c1 | 1.45% | 1.51% | 1.67% | 1.19% | 1.72% | 0.24% | 2.31% | 4.07% | 6.3% | 0.82%
CCn1c(-c2nonc2N)nc2cncc(C(=O)NCCNC)c21 | 1.56% | 42.5% | 78.2% | 15.5% | 58.2% | 61.1% | 74.4% | 73.9% | 93.6% | 6.21%
CCCNc1cccc(-n2ncc3c(N/N=C/c4ccncc4)ncnc32)c1 | 1.19% | 1.59% | 3.62% | 0.98% | 1.45% | 1.35% | 5.99% | 2.17% | 2.92% | 1.35%
CN1CCC(n2cnc(-c3ccc(F)cc3)c2-c2ccnc(NCCO)n2)CC1 | 1.23% | 2.28% | 4.71% | 1.14% | 6.57% | 0.78% | 5.76% | 3.08% | 2.5% | 3.49%
CCOc1ccc2c(-c3ccnc(Nc4cc(OC)cc(C(F)(F)F)c4)n3)cnn2n1 | 1.07% | 0.6% | 3.91% | 0.42% | 5.31% | 5.55% | 2.13% | 1.53% | -0.66% | 1.75%
CCS(=O)(=O)c1ccc(OC)c(Nc2ncc(-c3cccc(F)c3)o2)c1 | 4.01% | 2.45% | 6.7% | 1.28% | 3.32% | -1.13% | 2.28% | 3.12% | 3.91% | 5.17%
COc1ccc2ncn(-c3cc(O[C@H](C)c4ccccc4C(F)(F)F)c(C(N)=O)s3)c2c1 | 0.59% | 0.69% | 0.52% | 0.07% | 0.04% | 0.44% | 1.04% | 1.89% | 1.45% | -2.52%
